About 83,000 compounds went through this panel and 20% of them were active in at least one assay; those are over-represented in the sample as a whole.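 Method: cells in 96-well plates; compound added at one concentration; 48 h incubation; percent growth measured; values under 10 scored active.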 Activity calls are given as the source filed them.
system: MDA-MB-468 breast; assay: NCI-60 one-dose screen, 48 h (100 = growth as untreated, 0 = no growth, -100 = all killed); details: 10 µM unless noted

`Cc1ccc(C(=O)Cc2ccccc2)c(O)c1` was tested. Which growth did it give?
Its growth is 117% (inactive).

For `COc1ccc(N2C(=O)CC(c3cc(OC)c(OC)c(OC)c3)C3C2=NC(=O)N3C)cc1` (stereo not drawn), which growth is on record?
The growth was 98.9% (inactive).

For `O=C1C=CC(=O)N1c1ccccc1N1C(=O)C=CC1=O`, which growth is on record?
The growth was 104% (inactive).
